# Screens (PubChem BioAssay)
# A selection: hits, their analogues and other compounds. The true share with any hit is near 3.4%.
# pPAFAH inh – pPAFAH enzyme inhibitors, primary screen, biochemical, fluorescence polarization, human. hit rate 1.5% among 330,000. inhibition, % at 3.39 µM. recombinant pPAFAH, FP-rhodamine probe fluorescence polarization. AID 463082, 2010. Platelet-activating factor acetylhydrolase (Homo sapiens), Q13093;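 active = inhibition above the mean inhibition across the screen plus 3 SD, cut at about 25% in these data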;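 also: inhibitors block binding of the rhodamine activity-based probe so polarization drops; 0% = enzyme with DMSO and 100% = wells lacking pPAFAH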
# PP1 inh – PP1-alpha phosphatase inhibitors, primary screen, counter-screen for PP5 inhibitor project, biochemical, fluorescence, OMFP substrate, single point; purified PP1alpha; AID 2235, 2010; hit rate 0.9% among 320,000; Serine/threonine-protein phosphatase PP1-alpha catalytic subunit (Homo sapiens), P62136; inhibition, % at 6.7 µM;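 active = inhibition above the mean inhibition of all tested compounds plus 3 SD, computed separately for each screening campaign, cut at about 15% in these data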
# Target sequence (P62136 whole entry, looked up): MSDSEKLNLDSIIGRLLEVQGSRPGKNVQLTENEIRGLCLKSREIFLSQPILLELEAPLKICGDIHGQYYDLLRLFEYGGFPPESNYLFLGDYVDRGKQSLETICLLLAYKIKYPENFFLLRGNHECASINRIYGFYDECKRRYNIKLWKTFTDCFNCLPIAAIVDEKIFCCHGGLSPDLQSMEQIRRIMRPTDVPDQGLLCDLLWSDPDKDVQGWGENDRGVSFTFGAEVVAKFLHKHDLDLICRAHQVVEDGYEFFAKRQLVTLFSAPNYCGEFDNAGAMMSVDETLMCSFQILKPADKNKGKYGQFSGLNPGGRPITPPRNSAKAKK
# PP5 primary – PP5 phosphatase inhibitors, primary screen, biochemical, fluorescence. inhibition, % at 6.7 µM. hit rate 0.18% among 320,000. AID 1987, 2009. purified PP5c, OMFP substrate fluorescence. Serine/threonine-protein phosphatase 5 (Homo sapiens), P53041;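 active = inhibition above the campaign's mean inhibition across all tested compounds plus 3 SD, cut at about 9.5% in these data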;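 also: 0% = DMSO only and 100% = 100 µM cantharidin control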
# PAFAH1B3 FP inh – PAFAH1B3 enzyme inhibitors, primary screen, biochemical, fluorescence polarization, human | Platelet-activating factor acetylhydrolase IB subunit alpha1 (Homo sapiens), Q15102 | recombinant PAFAH1B3, FP-rhodamine probe | inhibition, % at 3.39 µM | hit rate 0.28% among 340,000;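 active = inhibition above the screen-wide average of all tested compounds plus 3 SD, cut at about 25% in these data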;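 also: 0% = enzyme with DMSO only and 100% = wells lacking PAFAH1B3 protein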
# PAFAH2 FP inh – PAFAH2 enzyme inhibitors, primary screen, biochemical, fluorescence polarization, human; Platelet-activating factor acetylhydrolase 2, cytoplasmic (Homo sapiens), Q99487; recombinant PAFAH2, FP-rhodamine activity probe; inhibition, % at 3.39 µM; hit rate 0.99% among 340,000; AID 492956, 2010;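 active = inhibition above the mean over all tested compounds plus 3 SD, cut at about 30% in these data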;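 also: inhibitors block probe labeling of enzyme so polarization drops; 0% = enzyme with DMSO and 100% = wells lacking PAFAH2 protein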
# PAFAH1B2 inh – PAFAH1B2 enzyme inhibitors, primary screen, biochemical, fluorescence polarization, human | recombinant PAFAH1B2, FP-rhodamine activity probe | inhibition, % at 3.39 µM | hit rate 1.2% among 340,000;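 active = inhibition above the mean of all tested compounds plus 3 SD, cut at about 24% in these data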;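 also: 0% = enzyme with DMSO and 100% = wells lacking PAFAH1B2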
# Target sequence (P68402 whole entry, looked up): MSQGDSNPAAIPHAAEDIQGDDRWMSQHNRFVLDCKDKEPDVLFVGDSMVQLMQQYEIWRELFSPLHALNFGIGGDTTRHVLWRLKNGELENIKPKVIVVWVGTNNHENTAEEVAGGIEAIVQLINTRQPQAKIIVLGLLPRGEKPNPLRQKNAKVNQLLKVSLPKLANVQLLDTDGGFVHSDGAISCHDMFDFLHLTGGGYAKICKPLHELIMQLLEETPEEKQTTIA
# PAFAH2 FP conf – PAFAH2 enzyme inhibitors, confirmation, biochemical, fluorescence polarization, human | shares compounds with PAFAH2 FP inh | recombinant PAFAH2, FP-rhodamine activity probe | inhibition, % at 3.39 µM | hit rate 65% among 2,300 | AID 493030, 2011;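 active = mean inhibition over three repeats above a set limit taken from the earlier primary screen, cut at about 30% in these data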;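 also: inhibitor blocks binding of rhodamine activity probe so polarization falls; 0% = enzyme with DMSO and 100% = wells lacking PAFAH2 protein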
# An asterisk follows results filed as active; nt = no result shown.
SMILES,pPAFAH inh,PP1 inh,PP5 primary,PAFAH1B3 FP inh,PAFAH2 FP inh,PAFAH1B2 inh,PAFAH2 FP conf
COc1cc(C(=O)OCC(=O)Nc2ccc(C)cc2)cc(OC)c1OC,0,0,0,6,31*,2,16
O=C(COC(=O)/C=C/c1ccc(OC(F)F)cc1)NC1CCCCCCC1,0,0,1,3,66*,2,71*
Cc1ccc(C(=O)OCC(=O)Nc2ncc(Cl)cc2Cl)cc1NC(=O)c1ccco1,10,-1,0,9,42*,1,41*
N#C/C(=C\c1ccc(OCc2cccc(C(=O)O)c2)cc1)C(=O)NCc1ccco1,-3,-10,4,13,37*,12,28
Cc1ccc2c(c1)S(=O)(=O)N(C)C(c1ccccc1)=C2,nt,nt,nt,9,5,4,nt
O=C(COC(=O)c1ccc2c(c1)OCO2)NCc1ccc(Cl)cc1,3,1,-1,4,44*,10,40*
CN(C)c1nc(Oc2ccc(C(=O)OCC(=O)Nc3ccccc3)cc2)nc(N(C)C)n1,23,2,4,0,90*,1,76*
Nc1c(C(=O)c2ccccc2)sc(Nc2ccccc2)c1S(=O)(=O)c1ccccc1,20,9,5,2,8,1,nt
CCc1noc(C)c1C(=O)OCC(=O)N(CC)c1c(N)n(Cc2ccccc2)c(=O)[nH]c1=O,4,-6,3,6,0,0,nt
CC(=O)N1CCN(c2ccc(NCc3cccs3)cc2)CC1,15,2,1,4,1,4,nt
O=C(CN(Cc1cccs1)C(=O)CNS(=O)(=O)c1ccc(Cl)cc1)NCc1ccco1,5,-2,-1,1,30*,16,28
COc1ccc(S(=O)(=O)/N=C2/NC(=O)/C(=C\c3cc(OC)c(OC)cc3[N+](=O)[O-])S2)cc1,4,5,1,4,-4,14,nt
C=CCNC(=O)CSc1nnc(-c2cccs2)o1,3,1,-1,-5,4,-1,nt
Cc1ccc([N+](=O)[O-])c(NC(=O)COC(=O)C2CC3CCCC(C2)C3=O)c1C (stereo unspecified),0,2,0,8,34*,2,32*
Cc1c(C(=O)OC2CCCC2C)[nH]c2c1C(=O)CCC2 (stereo unspecified),4,0,1,7,59*,0,39*
CCOC(=O)c1ccccc1NC(=O)COC(=O)C1=COCCO1,1,7,1,-1,5,1,nt
CCCNC(=O)COC(=O)c1ccc(N2CCCC2)c([N+](=O)[O-])c1,5,-2,2,17,65*,6,51*
O=c1oc(-c2cccc(Cl)c2)nc2c1cnn2-c1ccccc1,20,2,0,6,70*,-3,52*
CCOc1ccc(N(CC(=O)NC2CCCCC2)C(=O)Cn2nnc(-c3ccc(C)o3)n2)cc1,nt,nt,nt,3,11,6,nt
O=C(COC(=O)c1ccc2c(c1)OCO2)Nc1ccccc1OC(F)F,12,nt,nt,5,47*,3,46*
COc1cccc(/C=C/C(=O)OCC(=O)Nc2ccc(Cl)c(S(=O)(=O)N(C)C)c2)c1OC,7,4,1,-3,82*,-3,73*
O=C(COC(=O)c1cccc(Cl)c1)NCc1ccccc1,14,nt,nt,5,20,2,nt
Cc1ccc(S(=O)(=O)N(C)C)cc1NC(=O)COC(=O)c1ccc2c(c1)OCCO2,11,-2,1,6,64*,9,64*
Cn1c(-c2ccc(Br)o2)nc2cc(Br)ccc21,-3,4,2,3,-3,1,nt
CC(=O)C1=C(O)C(=O)N(Cc2cccnc2)C1c1ccc(Cl)cc1 (stereo unspecified),5,-1,-1,8,-1,12,nt
SMILES,pPAFAH inh,PP1 inh,PP5 primary,PAFAH1B3 FP inh,PAFAH2 FP inh,PAFAH1B2 inh,PAFAH2 FP conf
COc1cc(C(=O)OCC(C)=O)ccc1OCc1c(C)noc1C,nt,nt,nt,9,1,2,nt
CCCCn1c(N)c(N(CCC(C)C)C(=O)COC(=O)c2sccc2C)c(=O)[nH]c1=O,-4,-2,2,10,-2,4,nt
COc1cccc(C2C(C(=O)c3cc4cccc(OC)c4o3)=C(O)C(=O)N2c2cc(C)on2)c1OC (stereo unspecified),-3,11,4,6,26,3,nt
C/C=C\C=C/C(=O)Nc1cccc(C2=NOC3(C2)C[C@@H](C(N)=O)N(C(=O)/C=C/CC)C3)c1 (stereo partly specified),0,1,-1,-5,-15,1,nt
O=C(NCCCC1CCCC1)C1CCC(=O)N(Cc2ccc(Cl)cc2)C1 (stereo unspecified),2,-2,3,7,0,11,nt
O=[N+]([O-])c1ccccc1Nc1cccc(F)c1,nt,nt,nt,7,2,4,nt
O=C(COC(=O)/C=C/c1cccc(F)c1)Nc1cccc(S(=O)(=O)NC2=NCCCCC2)c1,2,nt,nt,-1,39*,4,16
Cc1ccc(CSc2nnc(SCC(=O)N/N=C/c3c[nH]c4ccccc34)s2)cc1,nt,nt,nt,2,30*,4,31*
CC1C(=O)N2CCCc3cc(NC(=O)COc4ccc(Cl)cc4)cc1c32 (stereo unspecified),13,-1,4,9,-2,2,nt
Cc1cccc(NC(=O)COC(=O)c2ccc3c(c2)OCO3)c1C,2,0,-2,10,40*,2,42*
Cc1cccc(C)c1N1CCN(C(=O)Cn2cncn2)CC1,4,-5,-2,1,5,4,nt
CC1CCCC(NC(=O)COC(=O)c2cccnc2Cl)C1C (stereo unspecified),7,-3,2,3,67*,6,51*
COc1cc(-c2cccs2)cc(=O)c2c(C)oc(C)c12,22,3,1,7,32*,4,6
CCOc1ccccc1C(=O)OCC(=O)Nc1cc(S(=O)(=O)N2CCOCC2)ccc1C,0,-3,-2,-1,32*,2,25
CCCCn1c(N)c(N(CCC(C)C)C(=O)COC(=O)Cc2ccc(Cl)cc2)c(=O)[nH]c1=O,nt,nt,nt,1,3,0,nt
O=C(COC(=O)/C=C/c1ccco1)Nc1ncc(Cl)cc1Cl,11,-1,-1,6,47*,2,27
O=C(O)CN1C(=O)/C(=C\c2cc(Br)ccc2OCc2ccc(Cl)cc2)SC1=S,nt,nt,nt,9,32*,20,20
Cc1ccn(C(=O)c2ccc(NC(=O)C3CC3)cc2)n1,0,-3,2,3,63*,-1,53*
CCN1CC(O)=C(c2nc3ccccc3s2)C1=N,21,0,0,5,52*,0,23
